This is part of a sample that, as a whole, favours compounds with a hit. Of some 83,000 tested, about 20% had one in any assay.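 How to read the values: 0–100, growth inhibition (40 = 60% inhibited); 0, no net growth; -100 to 0, cell death (-40 = 40% of starting cells died; -100 = all dead).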 A number with no mark means an inactive call. Calls of active or inactive are those of the source. The calls were made as follows: active = growth percent below 10; inactive = the rest.
These compounds were tested on MDA-MB-231 breast (assay: NCI-60 one-dose screen, 48 h (100 = growth as untreated, 0 = no growth, -100 = all killed)). Conditions: 10 µM unless noted.

Row | SMILES | growth
1 | OCCCCc1nccc2c1[nH]c1ccccc12 | 94.8%
2 | CCCn1nc(-c2ccccc2)c2c(-c3ccccc3)onc2c1=O | 81.6%
3 | Cc1cc(N(CCCNc2ccnc3cc(Cl)ccc23)Cc2ccccn2)nc(N2CCCC2)n1 | 56.2%
4 | C=C(C)[C@@H]1CC[C@]2(CN)CC[C@]3(C)[C@H](CC[C@@H]4[C@@]5(C)CCC(N)[C@@](C)(CO)[C@@H]5CC[C@]43C)[C@@H]12 (some centres not stated) | -80.9% (active)
5 | COc1ccc(-n2ncn(CCCCCCn3cnn(-c4ccc(OC)cc4)c3=O)c2=O)cc1 | 87.4%
6 | O=C(NC1CCOCC1)c1ccc2c(c1)CN(c1ncc(Cc3cccc(-n4cccn4)c3)s1)CC2 | 37.1%
7 | C=C(CNCCc1ccc(O)cc1)[C@@H]1CC[C@]2(COC3CCCCO3)CC[C@]3(C)[C@H](CC[C@@H]4[C@@]5(C)CCC(NCCO)C(C)(C)[C@@H]5CC[C@]43C)[C@@H]12 (some centres not stated) | -94.3% (active)
8 | Cc1c(C(=O)O[C@H]2[C@@H]3[C@H](C)CC[C@H]3[C@]3(C)O[C@@]2(C2CCCCC2)C[C@H]3OC(=O)CO)ccc2ccccc12 | 33.2%
9 | COc1ccc(Oc2nc(Nc3ccc(N4CCCCC4)nc3)ncc2NC(=O)c2cc(OC)cc(OC)c2)cc1 | 61.5%
10 | O=C(Oc1ccc[nH]c1=O)c1cc([N+](=O)[O-])cc([N+](=O)[O-])c1 | 114%
11 | Cc1cc(N2CCCCC2)nc(N(CCNc2ccnc3cc(Cl)ccc23)Cc2ccccn2)n1 | 49.6%
12 | CCCCOc1ccc(NC(=O)n2nc(N=NN(C)C)c3ccc(Cl)cc32)cc1 | 104%

Reference: PubChem BioAssay (NCI)
